Data reported in PubChem BioAssay (NCATS).
“And” between values parts separate entries of the source, which are not always exact repeats. Equal entries are not always repeated. Results filed as inconclusive are left out. The source made the active and inactive calls. Unless noted, the call rests on the fitted dose curve; in most records, active means well fitted curve in the direction sought with a large enough effect; inconclusive means small, poorly fitted or top-dose-only effect, or another doubt; inactive means no such curve, though single readings can be large; an effect the other way counts as inactive or inconclusive.

Legend:
[1] = target: Glucocorticoid receptor (Homo sapiens) (UniProt P04150); test: qHTS assay for small molecule antagonists of glucocorticoid receptor signaling (AID 588533; active means well fitted inhibition curve with a large enough effect in the signal ratio, with a control signal flat, not every such curve was filed as active; the % refers to the signal ratio;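 further: cells stimulated with 2 nM dexamethasone as agonist; on the % scale 0 is the no-effect control and ±100 the full control effect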)
Summary of the method: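 Antagonist-mode qHTS: compound titrations added to GRE-bla HeLa cells, then dexamethasone 2 nM final; 18 h, 37 C. CCF4 FRET fluorescence normalized to dexamethasone and DMSO; IC50 from Hill fit.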

[2] = qHTS assay for small molecule antagonists of peroxisome proliferator-activated receptor delta signaling (AID 588535); conditions: HEK293T PPARd-UAS-bla, beta-lactamase FRET ratio, 18 h; 460 nm channel;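 further: cells co-treated with a PPAR-delta agonist as stimulator during compound exposure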
Summary of the method: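 Reporter: UAS-bla under PPAR-delta response element, HEK293T host. Medium: 2% charcoal/dextran FBS. Dosing: titration, 18 hrs, 37 C. Detection: CCF4, 2 hrs RT, 405 ex/460 and 530 em.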

[3] = target: Vitamin D3 receptor (Homo sapiens) (UniProt P11473); test: qHTS assay for small molecule antagonists of vitamin D receptor signaling (AID 588541; calls by dose curve; further: potency means the concentration at half of the fitted maximal effect)
Summary of the method: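 VDR-UAS-bla HEK293T cells (2000/well, 2% charcoal-stripped FBS) were treated with titrated compounds plus 1-alpha,25-dihydroxyvitamin D3 (50 nM or 3 nM final) for 16 h at 37 C. CCF4 beta-lactamase fluorescence was read; Hill fits gave IC50.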

[4] = target: Vitamin D3 receptor (Homo sapiens) (UniProt P11473); test: qHTS assay for small molecule agonists of vitamin D receptor signaling (AID 588543; calls by dose curve;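 further: 0% = DMSO basal and 100% = reference agonist control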)
Summary of the method: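 Agonist-mode beta-lactamase reporter: HEK293T VDR-UAS-bla cells in charcoal-stripped 2% FBS, compound series 16 h 37 C, CCF4 2 h RT. EC50 from Hill fit, scaled against DMSO and 50 nM calcitriol control.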

[5] = qHTS assay for small molecule agonists of retinoid X receptor alpha signaling (AID 588544; calls by dose curve;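 on activation: 0% = DMSO basal wells and 100% = reference agonist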); conditions: HEK293T RXRa-UAS-bla, beta-lactamase reporter, 18 h; 530 nm emission
[6] = target: Retinoic acid receptor RXR-alpha (Homo sapiens) (UniProt P19793); test: as above
[7] = qHTS assay for small molecule antagonists of retinoid X receptor alpha signaling (AID 588546; active means well fitted inhibition curve with a large enough effect in the signal ratio, with a control signal flat, not every such curve was filed as active; the % refers to the signal ratio; further: potency means the concentration at half of the fitted maximal effect;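 on max response: cells stimulated with 9-cis-retinoic acid as agonist; on the % scale 0 is the no-effect control and ±100 the full control effect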); conditions: HEK293T RXRa-UAS-bla, beta-lactamase ratio, antagonist mode; measured here: W530 green channel, cytotoxicity proxy
Summary of the method: (§1)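 Beta-lactamase reporter inhibition, read as CCF4 fluorescence ratio (ex 405, em 460/530 nm) after 2 h at RT. HEK293T UAS-bla cells, 2500/well, were stimulated with 9-cis-RA at 500 or 100 nM final alongside test compound for 18 h at 37 C.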

[8] = target: Retinoic acid receptor RXR-alpha (Homo sapiens) (UniProt P19793); test: as above; conditions: HEK293T RXRa-UAS-bla, beta-lactamase ratio, antagonist mode
Summary of the method: as §1

[9] = qHTS assay for small molecule agonists of the antioxidant response element (ARE) signaling pathway (AID 651741; active means well fitted activation curve with a large enough effect in the signal ratio; the % refers to the signal ratio; further: potency means the concentration at half of the fitted maximal effect; on activation: % of control where 0% means no effect)
Summary of the method: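 Compounds in DMSO are pinned onto HepG2 ARE-bla cells (2,000/well) that were preincubated 5 h; plates stay 16 h at 37 C, then beta-lactamase activity is detected with LiveBLAzer B/G substrate by fluorescence.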

[10] = qHTS assay for small molecule activators of the p53 signaling pathway (AID 651743; active means well fitted activation curve with a large enough effect in the signal ratio, not every such curve was filed as active; the % refers to the signal ratio; further: series mostly up to about 92 µM; % of control where 0% means no effect); conditions: HCT-116 p53RE-bla, beta-lactamase FRET ratio, 16 h; activation: stronger effect = higher value
Summary of the method: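 Cell-based beta-lactamase reporter (p53 response elements, HCT-116 background). After a 5-hour preincubation, cells received compound for 16 hours at 37 C; substrate development ran 2 hours at room temperature.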

[11] = qHTS assay for environmental chemicals that activate the Aryl hydrocarbon Receptor (AhR) signaling pathway (AID 651777); conditions: 1A2-DRE human hepatoma cells, luciferase, 24 h; activation: stronger effect = higher value; further: % of control where 0% means no effect; nearly all actives have a fitted effect of over 15% in size
Summary of the method: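 Luminescence (One-Glo, 30 min, room temperature) reports AhR-driven luciferase in stably transfected human hepatoma cells bearing DRE and CYP1A2 promoter. Cells (1,200/well) were treated with compound for 24 hr at 37 C in qHTS format.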

[12] = qHTS assay for small molecule agonists of the antioxidant response element (ARE) signaling pathway measured by Nrf2-dependant transcriptional activity (AID 720636; active means well fitted curve in the direction sought with a large enough effect in the repeat runs; an effect the other way counts as inactive or inconclusive; further: potency means the concentration at half of the fitted maximal effect; on activation: % of control where 0% means no effect)
Summary of the method: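 Nrf2-dependent transcription read as ONE-Glo luciferase signal from ARE-luc HepG2 reporter cells after 16 hr compound treatment at 37 C, 5% CO2, in assay medium with 1% dialyzed FBS.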

[13] = qHTS assay for small molecule agonists of the antioxidant response element (ARE) signaling pathway measured by Nrf2-dependant transcriptional activity - cell viability counter screen (AID 720653; active means well fitted curve in the direction sought with a large enough effect in the repeat runs; an effect the other way counts as inactive or inconclusive; further: on the % scale 0 is the no-effect control and ±100 the full control effect); conditions: ARE-bla HepG2 viability, CellTiter-Glo ATP luminescence, 16 h; max response: stronger effect = lower value
Summary of the method: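 ARE-bla HepG2 cells (2,000/well) rested 5 hrs at 37C/5% CO2, then exposed to compounds in DMSO for 16 hrs. Viability was read in the same wells as intracellular ATP by luminescence, 30 min at room temperature after reagent addition.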

[14] = qHTS assay for cell viability of HEK293 cells (AID 743288); conditions: ATP luminescence (CellTiter-Glo), 18 h; max response: stronger effect = lower value; further: nearly all actives have a fitted effect of over 50% in size; further: potency means the concentration at half of the fitted maximal effect; on max response: on the % scale 0 is the no-effect control and ±100 the full control effect
Summary of the method: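 Total intracellular ATP, measured with a luciferase-coupled reagent, indicates the number of viable HEK293 cells. Exposure to test chemicals lasts 18 h at 37 C in 1,536-well format at 2,000 cells/well.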

[15] = qHTS assay for cell viability of the p53RE-bla HCT-116 cell line (AID 743292); further: on the % scale 0 is the no-effect control and ±100 the full control effect; nearly all actives have a fitted effect of over 55% in size
Summary of the method: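 ATP-based luminescent viability (CellTiter-Glo, 30 min RT) after 16 h compound treatment at 37 C of p53RE-bla HCT-116 cells, seeded at 4,000 cells/well and rested 5 h before dosing.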

[16] = target: Nuclear receptor subfamily 1 group I member 2 (Rattus norvegicus) (UniProt Q9R1A7); test: qHTS assay for small molecule activators of the rat pregnane X receptor (rPXR) signaling pathway (AID 651751; call rule not given here; further: 0% is about no effect); conditions: rPXR reporter cells, luciferase (One-Glo), 24 h
[17] = qHTS assay for small molecule activators of the human pregnane X receptor (PXR) signaling pathway (AID 720659; call rule not given here; further: 0% is about no effect)
[18] = target: Thyroid hormone receptor beta (Homo sapiens) (UniProt P10828); test: qHTS assay for small molecule agonists of thyroid hormone receptor beta signaling (AID 588545; calls by dose curve;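 further: 0% = DMSO only and 100% = 10 nM T3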)
Summary of the method: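 TR-UAS-bla-GripTite HEK 293 cells in medium with 2% charcoal/dextran FBS, 0.1 mM NEAA and 1 mM sodium pyruvate were treated with titrated compounds for 18 hrs at 37 C. Beta-lactamase reporter was read with CCF4 dye (ex 405, em 460/530 nm); EC50 from Hill fits.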

[19] = target: Peroxisome proliferator-activated receptor alpha (Homo sapiens) (UniProt Q07869); test: qHTS assay for small molecule agonists of the peroxisome proliferator-activated receptor alpha (PPARalpha) signaling pathway (AID 651778); conditions: PathHunter PPARalpha complementation, chemiluminescence, 6 h; max response: stronger effect = higher value; further: % of control where 0% means no effect
Summary of the method: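 Cells plated at 2,000/well and held overnight at 37 C, 5% CO2, then compound added by pin tool for 6 hr; after PathHunter detection reagent and 60 min at room temperature, chemiluminescence from enzyme complementation was read.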

[20] = target: Glucocorticoid receptor (Homo sapiens) (UniProt P04150); test: qHTS assay for small molecule agonists of glucocorticoid receptor signaling (AID 588532; active means well fitted curve in the direction sought with a large enough effect in the signal ratio, with a control signal flat; the % refers to the signal ratio;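 further: 100% = dexamethasone at 0.1 µM and 0% = DMSO only wells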); conditions: HeLa MMTV-bla, beta-lactamase ratio, agonist, 18 h; stronger effect = higher value; percent of dexamethasone control, DMSO zero
Summary of the method: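 Stimulation of a glucocorticoid response element-driven beta-lactamase gene was measured in HeLa cells. Responses were scaled between DMSO basal and 0.1 uM dexamethasone, then fitted for half-maximal stimulation.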

Chain of Retinoic acid receptor RXR-alpha (Homo sapiens) (P19793 whole entry, looked up): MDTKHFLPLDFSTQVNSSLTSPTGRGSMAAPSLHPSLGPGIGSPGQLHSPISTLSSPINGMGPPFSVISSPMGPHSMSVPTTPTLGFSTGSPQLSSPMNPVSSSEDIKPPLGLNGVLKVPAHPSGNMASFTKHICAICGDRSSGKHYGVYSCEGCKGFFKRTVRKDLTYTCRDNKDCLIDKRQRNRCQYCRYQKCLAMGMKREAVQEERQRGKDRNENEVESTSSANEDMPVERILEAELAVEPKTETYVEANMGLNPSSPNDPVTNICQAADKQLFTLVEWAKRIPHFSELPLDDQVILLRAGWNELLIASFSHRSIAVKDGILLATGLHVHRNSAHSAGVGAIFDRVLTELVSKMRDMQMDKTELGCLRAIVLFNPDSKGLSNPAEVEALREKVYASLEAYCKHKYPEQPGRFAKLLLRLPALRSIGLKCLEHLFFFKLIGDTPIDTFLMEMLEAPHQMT
Chain of Nuclear receptor subfamily 1 group I member 2 (Rattus norvegicus) (Q9R1A7 whole entry, looked up): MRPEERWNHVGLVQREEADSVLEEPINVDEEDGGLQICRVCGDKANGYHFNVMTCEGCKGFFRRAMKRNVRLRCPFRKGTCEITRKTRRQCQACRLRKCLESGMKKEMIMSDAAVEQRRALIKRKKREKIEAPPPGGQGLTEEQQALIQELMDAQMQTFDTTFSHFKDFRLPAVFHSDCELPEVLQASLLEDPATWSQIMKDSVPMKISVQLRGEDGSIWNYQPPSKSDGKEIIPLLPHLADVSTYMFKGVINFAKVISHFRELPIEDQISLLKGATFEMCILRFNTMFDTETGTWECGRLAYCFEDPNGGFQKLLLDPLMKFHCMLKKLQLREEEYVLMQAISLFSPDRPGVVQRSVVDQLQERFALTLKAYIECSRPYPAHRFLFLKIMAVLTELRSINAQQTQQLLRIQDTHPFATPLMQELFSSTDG
Chain of Peroxisome proliferator-activated receptor alpha (Homo sapiens) (Q07869 whole entry, looked up): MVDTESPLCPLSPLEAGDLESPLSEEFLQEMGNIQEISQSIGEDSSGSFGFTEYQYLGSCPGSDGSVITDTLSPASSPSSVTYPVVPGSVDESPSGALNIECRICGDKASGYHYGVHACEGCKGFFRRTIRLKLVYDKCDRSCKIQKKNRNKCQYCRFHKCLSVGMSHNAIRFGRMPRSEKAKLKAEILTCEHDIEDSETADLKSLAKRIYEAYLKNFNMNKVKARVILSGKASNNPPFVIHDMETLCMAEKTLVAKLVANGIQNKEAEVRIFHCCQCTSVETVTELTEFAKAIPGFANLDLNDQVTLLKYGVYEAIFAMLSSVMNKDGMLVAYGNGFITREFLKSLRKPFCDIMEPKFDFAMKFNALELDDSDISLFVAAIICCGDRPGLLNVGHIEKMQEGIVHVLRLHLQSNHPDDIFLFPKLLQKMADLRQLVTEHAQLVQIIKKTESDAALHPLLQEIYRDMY
Chain of Vitamin D3 receptor (Homo sapiens) (P11473 whole entry, looked up): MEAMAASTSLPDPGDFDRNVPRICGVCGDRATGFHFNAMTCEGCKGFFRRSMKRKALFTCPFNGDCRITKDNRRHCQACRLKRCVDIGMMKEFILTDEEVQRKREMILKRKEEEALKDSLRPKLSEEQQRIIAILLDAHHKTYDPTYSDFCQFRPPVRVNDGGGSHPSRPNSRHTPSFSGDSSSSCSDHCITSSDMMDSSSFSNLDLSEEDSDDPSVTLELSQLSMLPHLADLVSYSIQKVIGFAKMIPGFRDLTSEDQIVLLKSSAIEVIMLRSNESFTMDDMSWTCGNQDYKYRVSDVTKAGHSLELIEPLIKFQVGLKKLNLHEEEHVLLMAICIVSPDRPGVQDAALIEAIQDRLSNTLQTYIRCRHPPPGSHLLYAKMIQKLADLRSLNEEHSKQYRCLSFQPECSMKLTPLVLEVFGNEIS
Chain of Glucocorticoid receptor (Homo sapiens) (P04150 whole entry, looked up): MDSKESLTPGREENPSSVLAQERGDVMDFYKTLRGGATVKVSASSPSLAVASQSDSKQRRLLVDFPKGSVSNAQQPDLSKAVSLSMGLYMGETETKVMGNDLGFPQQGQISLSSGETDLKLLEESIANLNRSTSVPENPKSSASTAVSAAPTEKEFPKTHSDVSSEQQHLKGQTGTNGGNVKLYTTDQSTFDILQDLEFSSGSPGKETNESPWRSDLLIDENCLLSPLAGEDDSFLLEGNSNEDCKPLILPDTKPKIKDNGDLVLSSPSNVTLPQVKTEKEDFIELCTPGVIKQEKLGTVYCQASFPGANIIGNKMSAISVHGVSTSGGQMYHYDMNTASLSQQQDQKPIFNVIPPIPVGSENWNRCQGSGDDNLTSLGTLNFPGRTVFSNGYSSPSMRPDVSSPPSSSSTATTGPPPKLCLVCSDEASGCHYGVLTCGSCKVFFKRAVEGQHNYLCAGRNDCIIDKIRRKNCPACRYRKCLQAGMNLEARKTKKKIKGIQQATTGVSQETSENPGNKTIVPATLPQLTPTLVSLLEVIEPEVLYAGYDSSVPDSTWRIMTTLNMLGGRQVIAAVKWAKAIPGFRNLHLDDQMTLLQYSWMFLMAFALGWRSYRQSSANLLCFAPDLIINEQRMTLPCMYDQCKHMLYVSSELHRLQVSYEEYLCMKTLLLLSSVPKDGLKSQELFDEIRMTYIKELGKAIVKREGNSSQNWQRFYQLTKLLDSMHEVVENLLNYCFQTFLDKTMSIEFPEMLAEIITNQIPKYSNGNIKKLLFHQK
Chain of Thyroid hormone receptor beta (Homo sapiens) (P10828 whole entry, looked up): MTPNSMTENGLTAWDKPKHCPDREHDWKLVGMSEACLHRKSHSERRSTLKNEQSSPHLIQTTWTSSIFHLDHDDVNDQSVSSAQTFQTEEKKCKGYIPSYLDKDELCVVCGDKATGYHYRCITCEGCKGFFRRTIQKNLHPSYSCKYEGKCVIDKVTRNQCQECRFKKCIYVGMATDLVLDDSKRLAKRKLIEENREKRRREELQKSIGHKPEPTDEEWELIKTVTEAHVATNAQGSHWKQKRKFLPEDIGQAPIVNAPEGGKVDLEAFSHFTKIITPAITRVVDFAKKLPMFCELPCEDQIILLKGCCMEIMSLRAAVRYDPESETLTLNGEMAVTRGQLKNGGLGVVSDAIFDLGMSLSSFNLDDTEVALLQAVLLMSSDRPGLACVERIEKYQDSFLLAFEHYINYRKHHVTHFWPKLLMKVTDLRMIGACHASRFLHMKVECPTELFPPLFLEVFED

O=C(Cl)c1cccc(C(=O)Cl)c1
-3.89%: max response [7]
inactive: Potency [1] | Potency [3] | outcome [4] | Potency [6] | max response [8] -13.1% | Potency [9] | activation [10] -3.51% | activation [11] -0.235% | Potency [12] | max response [13] 5.28% | max response [14] -6.55% | Potency [15] | max response [16] -0.886% | outcome [17]
-7.46%: max response [5]
-11.7%: max response [2]

CCCOC(=O)NCCCN(C)C
inactive: Potency [3] | outcome [4] | Potency [18] | max response [8] 1.48% | Potency [9] | activation [10] -1.96% | activation [11] 2.96% | Potency [12] | max response [13] -5.96% | max response [14] -0.93% | Potency [15] | max response [16] 8.36% | outcome [17]
-8.13%: max response [7]

S=C([S-])NCCNC(=S)[S-].[Mn+2]
inactive: Potency [1] | outcome [4] | Potency [18] | activation [11] 2.64% and 10.8% | max response [19] -2% and -3.91% | max response [13] -8.97% and -21.3% | max response [14] -16.3% | Potency [15] | max response [16] -0.103% and -4.92%

C[C@]12CC[C@@H]3c4ccc(O)cc4CC[C@H]3[C@@H]1CC[C@H]2O
inactive: activation [20] -4.59% | Potency [3] | outcome [4] | Potency [9] | max response [19] -0.0791% | Potency [12] | max response [13] -10.8% | max response [14] -24% | Potency [15]

Clc1nc(Cl)c(Cl)c(Cl)c1Cl
active: Potency [9] 17.2 µM
-0.304%: max response [7]
31.1%: max response [2]
-3.68%: max response [5]
inactive: Potency [1] | outcome [4] | Potency [6] | Potency [18] | max response [8] -25.7% | Potency [12] | max response [13] -5.53% | max response [14] -14.3% | Potency [15] | max response [16] -3.08% | outcome [17]

Nc1ccc(Nc2ccccc2)cc1
active: Potency [9] 30.6 µM
-6.58%: max response [7]
inactive: Potency [1] | max response [8] -27.9% | activation [11] 5.3% | max response [19] -0.422% | max response [13] 14.3% | max response [14] -17.7% | Potency [15] | max response [16] 8.87%

CCCCCOC(=O)COc1cc(N2C(=O)C3=C(CCCC3)C2=O)c(F)cc1Cl
inactive: activation [20] 3.85% | Potency [1] | Potency [3] | outcome [4] | Potency [18] | activation [11] 0.703% | max response [19] 1.28% | max response [13] 8.37% | max response [14] 4.43% | max response [16] 4.68% | outcome [17]

C=C(C)C(=O)OCCC[Si](Cl)(Cl)Cl
-12.2%: max response [5]
8.96%: max response [2]
inactive: Potency [1] | Potency [3] | Potency [6] | max response [8] 9.64% | activation [10] -1.03% | activation [11] -0.113% | max response [19] 0.0328% | Potency [12] | max response [13] -17.2% | max response [14] -10.2% | Potency [15] | max response [16] 1.99% | outcome [17]
-12.6%: max response [7]

C=CC(=O)OCCOCC(CC)(COCCOC(=O)C=C)COCCOC(=O)C=C
inactive: activation [20] -19.8% | outcome [4] | activation [10] 14.9% | activation [11] 5.29% | max response [13] -10.9% | outcome [17]
active: Potency [3] 28.2 µM | Potency [9] 30.6 µM | Potency [12] 21.7 µM | Potency [14] 39.8 µM

O=[N+]([O-])c1ccc(O)cc1C(F)(F)F
-4.35%: max response [2]
inactive: activation [20] -7.74% | outcome [4] | Potency [18] | activation [11] 14.2% | max response [19] -8.59% | Potency [12] | Potency [15] | outcome [17]
6.72%: max response [7]
active: Potency [8] 7.94 µM | Potency [9] 34.4 µM

Brc1ccc(Oc2ccc(Br)cc2)cc1
inactive: Potency [1] | Potency [3] | outcome [4] | Potency [18] | max response [8] 3.5% | Potency [9] | activation [10] 0.901% | max response [19] 4.27% | Potency [12] | max response [13] -9.27% | max response [14] -10% | Potency [15] | max response [16] -1.1% | outcome [17]
-2.23%: max response [7]
0.317%: max response [2]

N#CSCSc1nc2ccccc2s1
inactive: outcome [4] | Potency [12]

C=C(C)C(=O)OCCC[Si](OC)(OC)OC
inactive: Potency [1] | Potency [6] | Potency [18] | max response [8] -21.4% | Potency [9] | activation [10] -1.41% | activation [11] -2.37% | max response [19] -1.45% | Potency [12] | max response [13] -0.904% | Potency [15] | max response [16] -1.68%
51.6%: max response [2]
-3.97%: max response [7]
-14.5%: max response [5]

O=C=NC1CCC(CC2CCC(N=C=O)CC2)CC1 (centres undefined)
inactive: activation [20] -3.36% | Potency [3] | outcome [4] | Potency [6] | max response [8] -13.6% | Potency [9] | activation [10] -0.886% | activation [11] 0.629% | max response [19] -2.73% | Potency [12] | max response [13] -1.04% | max response [14] -9.19% | Potency [15] | max response [16] -1.91% | outcome [17]
-11%: max response [5]
20.7%: max response [2]
-7.15%: max response [7]
